# Source: paper PMC11062922 (Nature Chemical Biology, 2023)
# Where two headings read alike, the source gives them in different places.
# What was measured:
# Design in all cases: species or system human, MV4-11 + K-562 + COLO205 + SK-N-BE2 + OVCAR-8
# [1] = system: DYRK1A; settings: read-out: apparent Kd, n = 1
# [2] = system: MARK4; settings: read-out: apparent Kd, n = 1
# [3] = system: PRKCD; settings: read-out: apparent Kd, n = 1
# [4] = system: PRKD2; settings: read-out: apparent Kd, n = 1
# [5] = system: PRKD3; settings: read-out: apparent Kd, n = 1
# [6] = system: RPS6KA6; settings: read-out: apparent Kd, n = 1
# [7] = system: FLT3; settings: read-out: apparent Kd, n = 1
# [8] = system: MYLK3; settings: read-out: apparent Kd, n = 1
# [9] = system: CDK7; settings: read-out: apparent Kd, n = 1
# [10] = system: ERCC2; settings: read-out: apparent Kd, n = 1
# [11] = system: FER; settings: read-out: apparent Kd, compound concentrations: 100 nM and 1000 nM (sheet 'Samples'), n = 1
# [12] = system: PLK4; settings: read-out: apparent Kd; compound concentrations: 100 nM and 1000 nM (sheet 'Samples'), CATDS: 5.91687426181325E-2; n = 1
# [13] = system: PRKCQ; settings: read-out: apparent Kd, n = 1
# [14] = system: PTK2B; settings: read-out: apparent Kd, compound concentrations: 100 nM and 1000 nM (sheet 'Samples'), n = 1
# [15] = system: CDKL5; settings: read-out: apparent Kd, n = 1
# [16] = system: LATS1; settings: read-out: apparent Kd, n = 1
# [17] = system: STK10; settings: read-out: apparent Kd; compound concentrations: 100 nM and 1000 nM (sheet 'Samples'), CATDS: 5.40109770146803E-2; n = 1
# [18] = system: PTK2; settings: read-out: apparent Kd; compound concentrations: 100 nM and 1000 nM (sheet 'Samples'), CATDS: 4.2596941934388698E-2; n = 1
# [19] = system: TNK2; settings: read-out: apparent Kd, compound concentrations: 100 nM and 1000 nM (sheet 'Samples'), n = 1
# [20] = system: PRKAA1; settings: read-out: apparent Kd; compound concentrations:100 nM and 1000 nM (sheet 'Samples'); n = 1
# [21] = compound concentrations:100 nM and 1000 nM (sheet 'Samples')
smiles,measurement,setting,value
Cc1occc1-c1nc(N)c(OC[C@@H](N)Cc2c[nH]c3ccccc23)cc1-c1cc2c(C)n[nH]c2cn1 [GSK1660450B],potency estimated from few doses,[1]; [21],1790 nM
same,potency estimated from few doses,[2]; [21],1110 nM
same,potency estimated from few doses,[3]; [21],8.62 nM
same,potency estimated from few doses,[4]; [21],386 nM
same,potency estimated from few doses,[5]; [21],170 nM
same,potency estimated from few doses,[6]; [21],19.1 nM
O=C1N=C(NCCc2cccs2)S/C1=C\c1ccc2ncccc2c1 [RO4508348-000],potency estimated from few doses,"[1]; compound concentrations: 100 nM and 1000 nM (sheet 'Samples'), CATDS: 0.139481417923777",734 nM
same,potency estimated from few doses,"[7]; compound concentrations: 100 nM and 1000 nM (sheet 'Samples'), CATDS: 0.15045749947439399",638 nM
COc1cc[nH]c1/C=C1\C(=O)Nc2ccc(F)c(I)c21 [RO0281567-000],potency estimated from few doses,"[7]; compound concentrations: 100 nM and 1000 nM (sheet 'Samples'), CATDS: 0.206841572593601",374 nM
same,potency estimated from few doses,"[8]; compound concentrations: 100 nM and 1000 nM (sheet 'Samples'), CATDS: 0.10963488486357401",1520 nM
Cl.Cn1cc(C2=C(c3c4n(c5ccccc35)CCNC4)C(=O)NC2=O)c2ccccc21 [RO0318365-001],potency estimated from few doses,"[9]; compound concentrations: 100 nM and 1000 nM (sheet 'Samples'), CATDS: 7.1923944144695898E-2",734 nM
same,potency estimated from few doses,"[10]; compound concentrations: 100 nM and 1000 nM (sheet 'Samples'), CATDS: 7.4045119432564296E-2",696 nM
same,potency estimated from few doses,[11]; CATDS: 6.02044843999179E-2,1060 nM
same,potency estimated from few doses,[12],1100 nM
same,potency estimated from few doses,"[3]; compound concentrations: 100 nM and 1000 nM (sheet 'Samples'), CATDS: 4.8671677826933601E-2",1810 nM
same,potency estimated from few doses,"[13]; compound concentrations: 100 nM and 1000 nM (sheet 'Samples'), CATDS: 7.9846572084882106E-2",607 nM
same,potency estimated from few doses,[14]; CATDS: 6.7595952047570504E-2,828 nM
Cn1cc(C2=C(c3c(S(C)=O)n(C)c4ccccc34)C(=O)NC2=O)c2ccccc21 (stereo not drawn) [RO0317379-000],potency estimated from few doses,"[15]; compound concentrations: 100 nM and 1000 nM (sheet 'Samples'), CATDS: 0.106131192264054",1600 nM
COc1cccc(C2=C(c3c(C)n(C)c4ccccc34)C(=O)NC2=O)c1 [RO3300167-000],potency estimated from few doses,"[16]; compound concentrations: 100 nM and 1000 nM (sheet 'Samples'), CATDS: 7.6284475672850502E-2",1700 nM
same,potency estimated from few doses,"[2]; compound concentrations: 100 nM and 1000 nM (sheet 'Samples'), CATDS: 8.0513919134026293E-2",1480 nM
same,potency estimated from few doses,"[4]; compound concentrations: 100 nM and 1000 nM (sheet 'Samples'), CATDS: 8.0855416148342393E-2",1470 nM
same,potency estimated from few doses,"[5]; compound concentrations: 100 nM and 1000 nM (sheet 'Samples'), CATDS: 7.4607672697658597E-2",1800 nM
CCn1c(-c2nonc2N)nc2cncc(Br)c21 [SB-738004],potency estimated from few doses,[1]; [21],717 nM
same,potency estimated from few doses,[7]; [21],1190 nM
same,potency estimated from few doses,[3]; [21],649 nM
same,potency estimated from few doses,[13]; [21],2390 nM
CC(C)N1CC(=O)N(C)c2cnc(Nc3cccc(S(=O)(=O)CCN4CCOCC4)c3)nc21 [BI00009348],potency estimated from few doses,[17],1450 nM
Cc1cc(NC(=O)c2cccc(NC(=O)/C=C/CN(C)C)c2)ccc1Nc1nccc(-c2cccnc2)n1 [JNK-IN-7],potency estimated from few doses,[15]; [21],958 nM
Cn1cc(C2=C(c3ccc(OC[C@@H](O)CO)cc3)C(=O)NC2=O)c2ccccc21 [RO3208546-000],potency estimated from few doses,"[9]; compound concentrations: 100 nM and 1000 nM (sheet 'Samples'), CATDS: 4.6127698813653598E-2",768 nM
same,potency estimated from few doses,"[10]; compound concentrations: 100 nM and 1000 nM (sheet 'Samples'), CATDS: 5.3996089618989399E-2",559 nM
same,potency estimated from few doses,[11]; CATDS: 5.24891250459407E-2,590 nM
same,potency estimated from few doses,[14]; CATDS: 4.1151087302781601E-2,996 nM
same,potency estimated from few doses,[18],918 nM
same,potency estimated from few doses,"[6]; compound concentrations: 100 nM and 1000 nM (sheet 'Samples'), CATDS: 5.0913712031047997E-2",626 nM
same,potency estimated from few doses,[19]; CATDS: 6.2991293235435897E-2,422 nM
O=C1N=C(NCc2ccccc2Br)S/C1=C\c1ccc2ncccc2c1 [RO4506918-000],potency estimated from few doses,"[1]; compound concentrations: 100 nM and 1000 nM (sheet 'Samples'), CATDS: 8.9156542240232201E-2",912 nM
NS(=O)(=O)c1ccc(N/N=C2\C(=O)Nc3ccc4ncccc4c32)cc1 [GW305178X],potency estimated from few doses,"[15]; compound concentrations: 100 nM and 1000 nM (sheet 'Samples'), CATDS: 5.21381649539812E-2",867 nM
COc1cc[nH]c1/C=C1\C(=O)Nc2ccc(F)c(C#C[C@@H](O)[C@@H](N)[C@@H](C)O)c21 [RO0283120-000],potency estimated from few doses,[9]; [21],445 nM
same,potency estimated from few doses,[15]; [21],32.4 nM
same,potency estimated from few doses,[10]; [21],785 nM
same,potency estimated from few doses,[7]; [21],59.3 nM
same,potency estimated from few doses,[16]; [21],125 nM
same,potency estimated from few doses,[2]; [21],703 nM
same,potency estimated from few doses,[8]; [21],827 nM
same,potency estimated from few doses,[20],1040 nM
same,potency estimated from few doses,[4]; [21],278 nM
same,potency estimated from few doses,[5]; [21],236 nM
CNCC1CCn2c(c(C3=C(c4cn(C)c5ccccc45)C(=O)NC3=O)c3ccccc32)C1 (stereo not drawn) [RO0318676-000],potency estimated from few doses,"[9]; compound concentrations: 100 nM and 1000 nM (sheet 'Samples'), CATDS: 3.3814045459066702E-2",945 nM
same,potency estimated from few doses,"[10]; compound concentrations: 100 nM and 1000 nM (sheet 'Samples'), CATDS: 3.3447385930038299E-2",976 nM
same,potency estimated from few doses,[11]; CATDS: 3.4006049633961401E-2,929 nM
same,potency estimated from few doses,"[3]; compound concentrations: 100 nM and 1000 nM (sheet 'Samples'), CATDS: 0.12623439225341199",48.7 nM
same,potency estimated from few doses,"[13]; compound concentrations: 100 nM and 1000 nM (sheet 'Samples'), CATDS: 0.111424858077941",61.3 nM
same,potency estimated from few doses,[14]; CATDS: 3.5074234548869702E-2,849 nM
same,potency estimated from few doses,"[6]; compound concentrations: 100 nM and 1000 nM (sheet 'Samples'), CATDS: 8.7281654841073406E-2",98.7 nM
same,potency estimated from few doses,[19]; CATDS: 3.7292246432418498E-2,715 nM
O=C1N=C(N[C@@H](CO)Cc2ccccc2)S/C1=C\c1ccc2ncccc2c1 [RO4509200-000],potency estimated from few doses,"[15]; compound concentrations: 100 nM and 1000 nM (sheet 'Samples'), CATDS: 0.117206813575506",975 nM
same,potency estimated from few doses,"[1]; compound concentrations: 100 nM and 1000 nM (sheet 'Samples'), CATDS: 0.168916103718072",440 nM
O=C1N=C(NCCc2ccccc2Cl)S/C1=C\c1ccc2ncccc2c1 [RO4498484-000],potency estimated from few doses,"[15]; compound concentrations: 100 nM and 1000 nM (sheet 'Samples'), CATDS: 6.1493092563951302E-2",1600 nM
same,potency estimated from few doses,"[1]; compound concentrations: 100 nM and 1000 nM (sheet 'Samples'), CATDS: 8.1161352179904903E-2",673 nM
same,potency estimated from few doses,"[7]; compound concentrations: 100 nM and 1000 nM (sheet 'Samples'), CATDS: 6.2849399961882796E-2",1470 nM
NS(=O)(=O)c1ccc(N/N=C2\C(=O)Nc3ccc(-c4cnco4)cc32)cc1 [GW276655_KCGS],potency estimated from few doses,[8]; [21],988 nM
CCn1c(-c2nonc2N)nc2cncc(C(=O)N3CC[C@H](N)C3)c21.Cl [SB-772077-B],potency estimated from few doses,[1]; [21],1520 nM
same,potency estimated from few doses,[3]; [21],843 nM
